In the supplement of paper PMC10849652 one finds log2 fold change data, which are given here for 15 targets.

The full data set covers some 8,800 targets. This sample favours those with a hit. About 0.5% of all pairs of compound and target were hits. Unmarked numbers belong to inactive results.

Assay in all cases: log2 fold change, soluble protein after heating vs DMSO (PISA); higher = thermal stabilisation; K562 lysate, 10 uM; active = over 0.2 and 3.5 SD of the protein, either way, in both replicates (recomputed)
Compound in assay [1]: Cc1cn(-c2cc(NC(=O)c3ccc(C)c(Nc4nccc(-c5cccnc5)n4)c3)cc(C(F)(F)F)c2)cn1 [nilotinib]
The procedure, abridged:
(§1)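 Thermal stability, expressed as log-two fold change relative to solvent controls, is given from duplicates. Crude K562 extract in PBS pH 7.4 with 1 mM MgCl2, at 1 mg/mL protein, was treated with 10 μM compound for 30 min and heated in aliquots for 3 min across 48°C-58°C. After pooling, adjustment to 0.5% NP-40 at 4°C and centrifugation at 21,000xg for 90 min, supernatant protein was measured by TMTpro 16plex LC-MS/MS with channel sums equalised.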

Compound in assay [2]: Cc1nc(Nc2n[nH]c3c2CN(C(=O)N[C@H](CN(C)C)c2ccccc2)C3(C)C)c2sccc2n1
The procedure, abridged:
as §1

Compound in assay [3]: Cc1nc(Nc2ncc(C(=O)Nc3c(C)cccc3Cl)s2)cc(N2CCN(CCO)CC2)n1 [dasatinib]
Put shortly:
as §1

Compound in assay [4]: Cc1ncc(-c2ccnc(Nc3ccc(S(C)(=O)=O)cc3)n2)n1C(C)C
Put shortly:
as §1

Compound in assay [5]: Cn1cc(-c2ccc3c(c2)CCN3C(=O)Cc2cccc(C(F)(F)F)c2)c2c(N)ncnc21
Put shortly:
as §1

Compound in assay [6]: Cn1cc(CNCC2CCN(c3ncc(C(=O)NO)cn3)CC2)c2ccccc21 [quisinostat]
The procedure, abridged: as §1

Compound in assay [7]: Cn1cncc1[C@@](N)(c1ccc(Cl)cc1)c1ccc2c(c1)c(-c1cccc(Cl)c1)cc(=O)n2C [tipifarnib]
Put shortly:
as §1

Compound in assay [8]: NC(=O)Nc1cc(-c2cccc(F)c2)sc1C(=O)N[C@H]1CCCNC1
The procedure, abridged: as §1

Compound in assay [9]: NC(=O)c1cnc(N[C@@H]2CCCC[C@@H]2N)nc1Nc1cccc(-n2nccn2)c1
The procedure, abridged: as §1

Compound in assay [10]: NC1(c2ccc(-c3nc4ccn5c(=O)[nH]nc5c4cc3-c3ccccc3)cc2)CCC1
Put shortly: as §1

Chain of UniProt Q9Y6I8 (Q9Y6I8 whole entry, looked up): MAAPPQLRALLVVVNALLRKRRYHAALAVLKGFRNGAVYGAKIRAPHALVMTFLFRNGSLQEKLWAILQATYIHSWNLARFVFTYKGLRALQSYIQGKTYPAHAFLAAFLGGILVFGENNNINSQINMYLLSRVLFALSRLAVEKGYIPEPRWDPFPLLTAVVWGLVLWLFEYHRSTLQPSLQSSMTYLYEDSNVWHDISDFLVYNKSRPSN
Chain of UniProt Q93100 (Q93100 whole entry, looked up): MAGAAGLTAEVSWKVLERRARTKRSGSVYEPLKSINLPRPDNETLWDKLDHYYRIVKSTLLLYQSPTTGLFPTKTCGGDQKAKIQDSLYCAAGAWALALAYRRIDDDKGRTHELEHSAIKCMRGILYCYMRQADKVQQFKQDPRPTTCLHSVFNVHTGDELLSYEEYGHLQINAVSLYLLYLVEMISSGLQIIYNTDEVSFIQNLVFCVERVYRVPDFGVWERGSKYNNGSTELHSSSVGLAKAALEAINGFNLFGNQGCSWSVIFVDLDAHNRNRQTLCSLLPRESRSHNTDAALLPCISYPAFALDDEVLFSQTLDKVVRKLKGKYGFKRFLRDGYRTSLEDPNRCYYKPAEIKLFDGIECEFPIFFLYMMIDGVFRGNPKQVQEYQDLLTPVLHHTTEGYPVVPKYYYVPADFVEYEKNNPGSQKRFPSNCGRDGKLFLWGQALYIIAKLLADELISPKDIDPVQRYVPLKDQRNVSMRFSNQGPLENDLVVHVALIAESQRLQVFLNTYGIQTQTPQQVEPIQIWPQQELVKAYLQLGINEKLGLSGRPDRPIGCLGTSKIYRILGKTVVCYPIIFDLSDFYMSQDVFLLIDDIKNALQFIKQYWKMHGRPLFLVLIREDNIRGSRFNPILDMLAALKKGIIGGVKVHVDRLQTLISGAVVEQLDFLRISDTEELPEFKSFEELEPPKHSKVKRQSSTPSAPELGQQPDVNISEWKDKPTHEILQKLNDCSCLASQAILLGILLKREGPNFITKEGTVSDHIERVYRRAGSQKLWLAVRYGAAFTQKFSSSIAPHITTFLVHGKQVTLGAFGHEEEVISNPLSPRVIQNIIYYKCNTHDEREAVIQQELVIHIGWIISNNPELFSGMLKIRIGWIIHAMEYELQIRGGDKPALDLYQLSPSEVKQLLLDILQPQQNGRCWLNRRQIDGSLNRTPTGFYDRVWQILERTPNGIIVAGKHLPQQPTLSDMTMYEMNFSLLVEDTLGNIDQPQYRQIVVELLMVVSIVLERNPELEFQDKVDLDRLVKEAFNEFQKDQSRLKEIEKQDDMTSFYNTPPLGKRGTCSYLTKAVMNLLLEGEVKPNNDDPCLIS
Chain of UniProt Q9H3S7 (Q9H3S7 whole entry, looked up): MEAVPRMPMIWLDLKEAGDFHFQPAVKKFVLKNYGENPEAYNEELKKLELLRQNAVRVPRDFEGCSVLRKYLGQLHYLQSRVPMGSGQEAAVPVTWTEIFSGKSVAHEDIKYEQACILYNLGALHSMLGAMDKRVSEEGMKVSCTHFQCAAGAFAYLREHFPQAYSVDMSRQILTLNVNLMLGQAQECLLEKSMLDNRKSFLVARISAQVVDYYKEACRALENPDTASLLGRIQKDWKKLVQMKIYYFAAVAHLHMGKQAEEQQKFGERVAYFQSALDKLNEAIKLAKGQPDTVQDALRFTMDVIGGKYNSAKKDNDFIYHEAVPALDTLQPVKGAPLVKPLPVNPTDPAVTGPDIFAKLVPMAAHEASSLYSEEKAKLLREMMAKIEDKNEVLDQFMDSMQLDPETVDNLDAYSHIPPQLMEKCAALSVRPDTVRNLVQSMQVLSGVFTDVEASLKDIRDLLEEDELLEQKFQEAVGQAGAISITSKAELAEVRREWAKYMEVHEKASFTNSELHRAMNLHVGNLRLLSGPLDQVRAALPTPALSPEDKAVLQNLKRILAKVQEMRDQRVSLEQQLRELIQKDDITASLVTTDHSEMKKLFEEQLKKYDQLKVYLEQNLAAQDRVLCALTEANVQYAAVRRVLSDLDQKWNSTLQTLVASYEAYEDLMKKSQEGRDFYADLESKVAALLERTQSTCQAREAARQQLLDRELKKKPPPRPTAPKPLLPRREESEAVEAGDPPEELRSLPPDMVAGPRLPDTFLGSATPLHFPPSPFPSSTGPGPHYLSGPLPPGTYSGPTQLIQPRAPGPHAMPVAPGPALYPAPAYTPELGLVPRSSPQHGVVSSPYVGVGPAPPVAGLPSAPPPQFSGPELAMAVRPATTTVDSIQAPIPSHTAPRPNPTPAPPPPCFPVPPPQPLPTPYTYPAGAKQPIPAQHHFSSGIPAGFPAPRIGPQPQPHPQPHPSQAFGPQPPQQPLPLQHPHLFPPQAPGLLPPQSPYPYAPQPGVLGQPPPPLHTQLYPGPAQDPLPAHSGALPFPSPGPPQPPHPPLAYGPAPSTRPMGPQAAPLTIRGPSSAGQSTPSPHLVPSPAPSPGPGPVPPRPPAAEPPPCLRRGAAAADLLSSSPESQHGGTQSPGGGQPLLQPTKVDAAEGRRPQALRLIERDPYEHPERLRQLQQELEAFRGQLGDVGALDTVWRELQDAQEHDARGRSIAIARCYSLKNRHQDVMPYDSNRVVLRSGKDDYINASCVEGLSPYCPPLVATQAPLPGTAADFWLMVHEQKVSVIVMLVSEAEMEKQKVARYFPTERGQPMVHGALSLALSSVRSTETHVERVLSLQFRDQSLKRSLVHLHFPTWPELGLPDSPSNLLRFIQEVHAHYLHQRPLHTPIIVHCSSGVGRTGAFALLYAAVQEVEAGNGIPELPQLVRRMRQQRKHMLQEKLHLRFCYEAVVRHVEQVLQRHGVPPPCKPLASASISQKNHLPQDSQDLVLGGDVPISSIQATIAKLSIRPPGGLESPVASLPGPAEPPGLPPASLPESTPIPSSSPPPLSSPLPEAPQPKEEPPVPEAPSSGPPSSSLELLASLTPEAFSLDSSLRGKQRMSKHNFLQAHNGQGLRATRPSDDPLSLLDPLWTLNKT
Chain of UniProt P23219 (P23219 whole entry, looked up): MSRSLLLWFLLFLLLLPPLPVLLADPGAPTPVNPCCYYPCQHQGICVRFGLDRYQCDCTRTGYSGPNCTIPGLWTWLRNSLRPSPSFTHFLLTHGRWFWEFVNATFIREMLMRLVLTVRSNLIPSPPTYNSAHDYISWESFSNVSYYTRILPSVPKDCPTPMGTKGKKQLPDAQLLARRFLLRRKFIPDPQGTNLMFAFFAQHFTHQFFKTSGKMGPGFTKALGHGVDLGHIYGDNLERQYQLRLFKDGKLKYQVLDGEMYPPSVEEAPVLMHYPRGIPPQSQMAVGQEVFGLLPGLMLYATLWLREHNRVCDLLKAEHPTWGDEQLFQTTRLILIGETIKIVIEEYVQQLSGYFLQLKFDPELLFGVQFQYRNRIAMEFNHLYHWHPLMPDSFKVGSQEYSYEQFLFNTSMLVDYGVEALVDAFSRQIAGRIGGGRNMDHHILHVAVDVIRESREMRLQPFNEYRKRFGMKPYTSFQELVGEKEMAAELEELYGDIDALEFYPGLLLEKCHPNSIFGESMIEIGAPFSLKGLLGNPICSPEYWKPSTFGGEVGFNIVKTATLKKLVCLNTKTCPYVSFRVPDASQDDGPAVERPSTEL
Chain of UniProt Q9UBF8 (Q9UBF8 whole entry, looked up): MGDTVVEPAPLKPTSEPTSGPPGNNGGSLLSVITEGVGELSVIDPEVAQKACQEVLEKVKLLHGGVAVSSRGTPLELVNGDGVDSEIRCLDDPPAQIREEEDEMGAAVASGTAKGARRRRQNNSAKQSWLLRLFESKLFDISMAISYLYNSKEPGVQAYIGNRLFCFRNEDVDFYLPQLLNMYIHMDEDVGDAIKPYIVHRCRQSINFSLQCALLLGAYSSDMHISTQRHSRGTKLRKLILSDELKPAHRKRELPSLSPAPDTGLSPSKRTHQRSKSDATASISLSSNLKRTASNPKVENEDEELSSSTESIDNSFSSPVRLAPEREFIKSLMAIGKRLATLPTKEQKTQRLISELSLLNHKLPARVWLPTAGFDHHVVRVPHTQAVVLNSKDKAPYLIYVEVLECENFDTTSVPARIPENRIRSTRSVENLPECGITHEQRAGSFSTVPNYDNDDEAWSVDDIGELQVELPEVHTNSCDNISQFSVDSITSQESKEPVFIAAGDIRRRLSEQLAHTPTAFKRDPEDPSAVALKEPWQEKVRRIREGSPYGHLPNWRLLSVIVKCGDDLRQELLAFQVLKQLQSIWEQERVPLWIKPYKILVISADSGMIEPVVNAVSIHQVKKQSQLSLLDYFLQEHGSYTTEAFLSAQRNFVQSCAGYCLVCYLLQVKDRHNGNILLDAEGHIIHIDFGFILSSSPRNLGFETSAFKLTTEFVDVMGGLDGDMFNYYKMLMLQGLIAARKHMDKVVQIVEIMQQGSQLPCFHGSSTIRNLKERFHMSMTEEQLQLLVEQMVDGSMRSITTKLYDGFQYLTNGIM
Chain of UniProt P53350 (P53350 whole entry, looked up): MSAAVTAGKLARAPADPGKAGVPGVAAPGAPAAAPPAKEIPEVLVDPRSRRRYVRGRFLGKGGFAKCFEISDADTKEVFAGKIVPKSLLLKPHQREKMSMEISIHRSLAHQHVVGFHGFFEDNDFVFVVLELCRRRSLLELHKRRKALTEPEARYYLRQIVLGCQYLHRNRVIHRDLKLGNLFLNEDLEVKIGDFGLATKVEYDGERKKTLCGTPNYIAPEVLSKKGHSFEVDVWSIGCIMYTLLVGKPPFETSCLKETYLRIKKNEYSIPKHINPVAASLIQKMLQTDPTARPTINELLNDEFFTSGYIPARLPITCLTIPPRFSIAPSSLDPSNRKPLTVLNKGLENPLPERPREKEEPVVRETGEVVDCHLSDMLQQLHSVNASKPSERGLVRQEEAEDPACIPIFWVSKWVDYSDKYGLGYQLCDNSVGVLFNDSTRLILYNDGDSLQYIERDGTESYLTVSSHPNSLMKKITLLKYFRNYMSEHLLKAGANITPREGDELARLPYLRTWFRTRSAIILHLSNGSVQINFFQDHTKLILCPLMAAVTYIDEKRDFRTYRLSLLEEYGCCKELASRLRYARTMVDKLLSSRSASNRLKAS

PI4KB (UniProt Q9UBF8): the log2 fold change in assay [1] was 0.003; in assay [2] it was 0.145; in assay [3] it was 0.002; in assay [4], 0.165; in [5], 0.013; in assay [6], -0.072. Also, the log2 fold change in assay [7] is -0.024; in [8], -0.026; in assay [9], -0.049; in assay [10], -0.014.

In the case of POLR2F (UniProt P61218), the log2 fold change in assay [1] is 0.023; in assay [2] it was -0.019; in assay [3] it was 0.274; in [4], 0.107; in assay [5] it was -0.015; in assay [6], -0.034. Moreover, the log2 fold change in assay [7] is 0.015; in assay [8] it was 0.008; in assay [9], -0.052; in [10] it was -0.021.

In the case of PI4KA (UniProt P42356), the log2 fold change in [1] is -0.025; in assay [2], 0.055; in assay [3], -0.098; in assay [4], 0.015; in assay [5], 0.043; in assay [6] it was -0.076. The log2 fold change in [7] is -0.031; in assay [8] it was 0.041; in assay [9], 0.003; in assay [10] it was 0.019.

Regarding PHKB isoform 3 (UniProt Q93100), the log2 fold change is -0.007 in assay [1]; 0.121 in assay [2]; -0.023 in [3]; 0.001 in assay [4]; 0.008 in [5]; -0.063 in assay [6]. Also, the log2 fold change in [7] was -0.035; in assay [8] it was 0.28 (active); in [9], 0.004; in assay [10] it was -0.058.

For the target PRMT8 (UniProt Q9NR22), the log2 fold change in assay [1] is 0.007; in [2], -0.021; in [3], -0.039; in [4], -0.01; in [5], -0.023; in assay [6] it was -0.057. Also, the log2 fold change in assay [7] was 0.036; in assay [8], 0.034; in [9], -0.023; in [10], -0.056.

PTGS1 isoform 6 (UniProt P23219): the log2 fold change in assay [1] is 0.021; in assay [2], 0.058; in assay [3], 0.034; in assay [4], 0.043; in assay [5] it was 0.053; in assay [6], -0.04. Also, the log2 fold change is -0.039 in assay [7], 0.022 in [8], -0.008 in [9] and 0.001 in assay [10].

For PRKCB isoform 2 (UniProt P05771), the log2 fold change in [1] was -0.014; in [2], 0.256 (active); in assay [3], -0.06; in assay [4], -0.093; in assay [5], -0.007; in [6], 0.017. Also, the log2 fold change was -0.038 in assay [7], -0.416 (active) in assay [8], 0.181 in assay [9] and -0.037 in assay [10].

As to PXMP4 (UniProt Q9Y6I8), the log2 fold change in [1] is -0.011; in assay [2] it was 0.014; in [3], 0.078; in assay [4], 0.013; in assay [5], -0.092; in assay [6], -0.146. The log2 fold change in assay [7] was 0.846 (active); in assay [8], 0.018; in assay [9] it was -0.018; in assay [10], -0.215.

As for PRKACA (UniProt P17612), the log2 fold change in assay [1] is -0.055; in [2] it was 0.638 (active); in assay [3], 0.07; in assay [4], 0.068; in assay [5], 0.049; in assay [6], 0.097. Besides, the log2 fold change in [7] was -0.083; in [8], 0.637 (active); in assay [9] it was 0.273; in assay [10], -0.038.

Turning to PLK1 (UniProt P53350), the log2 fold change was 0.014 in assay [1]; -0.073 in assay [2]; -0.004 in [3]; 0.008 in [4]; -0.015 in assay [5]; -0.021 in assay [6]. Besides, the log2 fold change in assay [7] is 0.032; in assay [8] it was -0.193; in assay [9] it was -0.043; in assay [10], 0.01.

In the case of PRKCA (UniProt P17252), the log2 fold change was -0.008 in assay [1]; 0.227 in assay [2]; -0.028 in assay [3]; 0.095 in assay [4]; -0.056 in [5]; -0.035 in assay [6]. Also, the log2 fold change in [7] is 0; in assay [8], -0.067; in assay [9] it was 0.408 (active); in assay [10] it was -0.006.

Regarding PRKRA (UniProt O75569), the log2 fold change in assay [1] is 0; in [2], -0.001; in [3], -0.01; in [4], 0.034; in [5], 0.029; in assay [6], -0.058. Besides, the log2 fold change in [7] was 0.016; in assay [8], 0.036; in assay [9], 0.012; in assay [10], -0.043.

Regarding PFKFB2 (UniProt O60825), the log2 fold change in assay [1] was -0.04; in assay [2], 0.011; in assay [3], 0.017; in [4], -0.043; in [5], 0.014; in [6], 0.024. The log2 fold change in assay [7] was -0.011; in assay [8], -0.046; in assay [9] it was -0.003; in assay [10], -0.009.

For the target PTPN23 (UniProt Q9H3S7), the log2 fold change was -0.003 in [1]; -0.029 in assay [2]; -0.034 in [3]; -0.002 in assay [4]; 0.01 in assay [5]; 0.002 in assay [6]. The log2 fold change in assay [7] is 0; in assay [8] it was 0.024; in assay [9] it was 0.025; in assay [10], 0.005.

On to PI4K2A (UniProt Q9BTU6), for which the log2 fold change is 0.009 in [1]; 0.03 in [2]; -0.036 in assay [3]; 0.207 (active) in assay [4]; -0.024 in [5]; 0.01 in assay [6]. For the same target, the log2 fold change is -0.064 in assay [7], 0.071 in assay [8], 0.49 (active) in assay [9] and -0.004 in assay [10].
